Assay outcomes from PubChem.
Sampled rows, rich in hits. Any-hit rate of the full collection: about 4%.
aDG glyco up = increases alpha dystroglycan glycosylation; Pro5-aDG cells, alpha-DG glycosylation AlphaScreen (IIH6); 0% Pro5, 100% B10-LARGE cell signal; activation, % at 10 µM; 360,000 tested, 0.22% active;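 active = activation of at least 8% versus controls, or a plate z-score of at least 8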;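 note: Pro5 are CHO cells carrying HIG-tagged alpha-DG that lacks glycosylation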
FAS-TE inh = blocks the thioesterase domain of human fatty acid synthase | 360,000 tested, 0.67% active | P49327 | inhibition, % at 15 µM | recombinant FAS-TE, OMFH fluorogenic substrate, fluorescence endpoint;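 active = compounds whose normalised, plate-corrected inhibition of enzyme fluorescence in the single-dose primary screen is 50% or more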;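 note: 0% = DMSO with enzyme and 100% = substrate without enzyme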
Target sequence (P49327 whole entry, looked up, the tested form may be a part): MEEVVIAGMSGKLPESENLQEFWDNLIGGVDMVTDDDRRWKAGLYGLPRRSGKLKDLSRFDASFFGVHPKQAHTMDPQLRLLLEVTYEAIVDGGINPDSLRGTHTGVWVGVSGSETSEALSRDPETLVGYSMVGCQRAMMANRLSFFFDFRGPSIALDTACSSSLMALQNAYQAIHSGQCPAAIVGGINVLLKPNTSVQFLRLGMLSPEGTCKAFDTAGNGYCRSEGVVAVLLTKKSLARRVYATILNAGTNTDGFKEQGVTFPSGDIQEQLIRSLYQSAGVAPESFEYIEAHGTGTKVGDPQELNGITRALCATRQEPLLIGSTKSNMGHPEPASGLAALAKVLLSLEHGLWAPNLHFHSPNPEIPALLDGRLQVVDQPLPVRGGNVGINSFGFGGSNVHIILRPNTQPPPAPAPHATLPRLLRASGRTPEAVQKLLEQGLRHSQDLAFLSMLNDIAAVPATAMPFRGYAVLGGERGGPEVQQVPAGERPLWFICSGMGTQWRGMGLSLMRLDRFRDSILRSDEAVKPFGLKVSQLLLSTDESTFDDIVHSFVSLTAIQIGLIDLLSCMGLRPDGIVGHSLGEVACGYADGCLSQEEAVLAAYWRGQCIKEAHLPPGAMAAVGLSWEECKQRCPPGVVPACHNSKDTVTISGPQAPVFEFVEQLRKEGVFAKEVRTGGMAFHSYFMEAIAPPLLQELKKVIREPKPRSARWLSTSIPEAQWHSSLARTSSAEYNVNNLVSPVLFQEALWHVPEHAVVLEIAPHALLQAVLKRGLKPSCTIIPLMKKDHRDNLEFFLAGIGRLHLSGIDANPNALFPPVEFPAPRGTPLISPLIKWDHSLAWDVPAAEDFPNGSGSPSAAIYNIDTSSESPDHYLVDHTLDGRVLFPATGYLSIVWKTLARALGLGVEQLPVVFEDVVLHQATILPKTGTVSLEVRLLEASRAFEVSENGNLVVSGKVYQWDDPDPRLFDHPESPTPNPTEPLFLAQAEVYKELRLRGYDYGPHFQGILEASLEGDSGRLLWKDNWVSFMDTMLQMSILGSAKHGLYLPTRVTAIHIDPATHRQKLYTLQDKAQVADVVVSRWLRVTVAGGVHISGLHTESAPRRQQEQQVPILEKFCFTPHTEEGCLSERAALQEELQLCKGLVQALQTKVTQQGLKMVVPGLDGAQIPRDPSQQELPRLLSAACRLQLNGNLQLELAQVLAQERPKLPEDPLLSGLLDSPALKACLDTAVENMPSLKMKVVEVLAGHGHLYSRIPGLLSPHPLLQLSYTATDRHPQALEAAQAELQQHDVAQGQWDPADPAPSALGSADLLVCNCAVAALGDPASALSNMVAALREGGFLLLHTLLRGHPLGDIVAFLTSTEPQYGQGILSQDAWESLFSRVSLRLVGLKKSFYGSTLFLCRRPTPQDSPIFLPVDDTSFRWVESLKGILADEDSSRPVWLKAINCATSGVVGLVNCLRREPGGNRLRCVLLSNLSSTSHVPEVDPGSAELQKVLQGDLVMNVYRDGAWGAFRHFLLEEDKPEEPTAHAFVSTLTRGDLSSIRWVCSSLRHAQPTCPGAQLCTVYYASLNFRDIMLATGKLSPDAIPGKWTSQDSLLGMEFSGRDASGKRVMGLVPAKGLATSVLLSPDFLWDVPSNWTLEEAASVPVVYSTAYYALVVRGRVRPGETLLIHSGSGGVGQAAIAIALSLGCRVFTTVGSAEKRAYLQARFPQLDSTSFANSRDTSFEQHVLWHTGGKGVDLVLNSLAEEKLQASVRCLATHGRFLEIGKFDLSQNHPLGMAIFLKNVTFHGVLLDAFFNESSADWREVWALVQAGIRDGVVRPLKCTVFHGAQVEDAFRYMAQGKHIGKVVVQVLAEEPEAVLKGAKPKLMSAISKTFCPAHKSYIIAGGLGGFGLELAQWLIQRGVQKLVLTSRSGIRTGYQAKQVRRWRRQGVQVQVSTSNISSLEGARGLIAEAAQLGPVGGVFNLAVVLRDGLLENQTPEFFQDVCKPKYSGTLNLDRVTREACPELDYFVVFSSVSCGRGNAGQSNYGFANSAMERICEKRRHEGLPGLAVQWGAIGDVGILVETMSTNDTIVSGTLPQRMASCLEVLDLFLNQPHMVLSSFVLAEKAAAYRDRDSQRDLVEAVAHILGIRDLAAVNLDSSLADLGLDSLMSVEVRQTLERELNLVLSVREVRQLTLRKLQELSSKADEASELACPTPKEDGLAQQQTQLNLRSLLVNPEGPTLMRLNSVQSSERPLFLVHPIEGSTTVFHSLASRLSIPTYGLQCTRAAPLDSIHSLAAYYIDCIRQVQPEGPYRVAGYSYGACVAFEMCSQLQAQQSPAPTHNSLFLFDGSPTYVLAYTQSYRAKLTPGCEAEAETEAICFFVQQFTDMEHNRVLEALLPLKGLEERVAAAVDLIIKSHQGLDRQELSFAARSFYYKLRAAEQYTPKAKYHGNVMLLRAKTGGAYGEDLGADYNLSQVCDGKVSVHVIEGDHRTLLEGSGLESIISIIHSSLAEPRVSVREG
ADAM17 inh = inhibits human ADAM17; P78536; recombinant ADAM17, EDANS/DABCYL FRET peptide cleavage; inhibition, % at 6.95 µM; 370,000 tested, 0.83% active; AID 720648;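 active = inhibition above the mean of compounds lying between control limits plus 3 SD, set per campaign, cut at about 8.5% in these data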;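 note: 0% = DMSO-only wells as the low control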
GRIN3A LBD mod = NR3A (human) ligand-binding domain modulation; Tm shift relative to glycine control, % at 25 µM; NR3A LBD differential scanning fluorimetry, Tm shift; 0% = protein alone, 100% = glycine-bound protein; 340,000 tested, 2.5% active; AID 1259313;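 active = melting temperature shift of at least 10% of the positive control shift, at one fixed dose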
ADAM10 inh = ADAM10 inhibition, QFRET primary screen; O14672; recombinant ADAM10, EDANS/DABCYL FRET peptide cleavage, 3 h; inhibition, % at 7 µM; 370,000 tested, 0.62% active;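 active = inhibition above a per-campaign cutoff equal to the mean of compounds falling between control-based bounds plus 3 SD, cut at about 20% in these data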;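 note: 0% = DMSO wells while the 100% control is not disclosed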
* marks the source's active call; other numbers are inactive results; i = inactive; . = no result shown.

SMILES	aDG glyco up	FAS-TE inh	ADAM17 inh	GRIN3A LBD mod	ADAM10 inh
O=C1CC(c2ccccc2)CN1C(=O)c1ccccc1 (configuration not stated)	0	0	-1	13*	3
O=C(NCc1ccncc1)c1cc(S(=O)(=O)N2CCOCC2)c(Cl)cc1Cl	0	-7	-4	2	-4
O=C(COC(=O)c1ccc(F)cc1Cl)NC1CCCCCCC1	0	14	-2	-1	3
O=S1(=O)C[C@@H](N2CCN(c3ccccc3)CC2)[C@H](COCc2ccccc2)N1	0	-1	-2	.	-9
COc1ccc(-c2c(C)c3cc(O)ccc3oc2=O)cc1OC	0	-11	-7	42*	-2
O=C(NC(NC(=S)Nc1cc(Cl)ccc1Cl)C(Cl)(Cl)Cl)c1ccco1 (configuration not stated)	0	19	1	14*	6
O=C(O)c1ccc(NC(CSCc2ccc(F)cc2)C(=O)O)c([N+](=O)[O-])c1 (configuration not stated)	0	-14	-2	-1	-3
O=C(Nc1ccc(Br)cc1)c1cccc(S(=O)(=O)Nc2cnc3ccccc3c2)c1	0	24	5	41*	13
C#CCOCCOCCOCCNc1nc(N2CCN(C(=O)CCCCCCCCCCNC(=O)[C@H]([C@@H](C)CC)n3cc(CCCCN=C(N)N)nn3)CC2)nc(N2CCN(C(=O)CCCCCCCCCCNC(=O)[C@H](CO)n3cc(CCCCCN)nn3)CC2)n1	-1	-47	.	17*	.
O=C(Nc1cccnc1)c1cc2c(s1)-c1ccccc1OC2	0	1	-405	35*	i
COc1ccc(C2c3ccc4ccccc4c3Oc3ncn(CCO)c(=N)c32)cc1OC (configuration not stated)	0	-4	.	-2	.
O=C(NN1CCOCC1)c1cc(-c2ccc(Br)cc2)nc2ccccc12	0	0	-2	-3	-3
CCCC(=O)N1CCC1(C)C(=O)Nc1cc(C)ccc1C (configuration not stated)	0	-11	-7	.	-16
COc1ccc(C(NC(=O)/C=C/c2ccco2)c2ccc(OC)c(OC)c2)cc1 (configuration not stated)	0	-4	1	-13	14
CCc1nnc(NC(=O)CSc2nc(-c3ccc(F)cc3)cc(-c3ccccc3)c2C#N)s1	0	0	-1	-1	3
Cn1c(=O)c2c(ncn2CC(=O)N2CCN(c3ccc([N+](=O)[O-])cc3)CC2)n(C)c1=O	0	1	2	18*	-1
O=C(CSc1nnnn1-c1ccccc1)NC1CCCc2ccccc21 (configuration not stated)	0	10	-1	3	-2
CC(=O)Nc1ccc(CN2CCC(n3nccc3NC(=O)CCc3ccccc3)CC2)cc1	0	-4	-3	2	0
COc1cc2c(cc1OC)C(COc1ccc(F)cc1)N(C(=O)c1ccco1)CC2 (configuration not stated)	0	8	-1	-1	5
CC1CCCN(Cc2nc3c(c(=O)n(C)c(=O)n3C)n2Cc2c(F)cccc2Cl)C1 (configuration not stated)	0	13	-1	0	0
C(=NOCCc1ccccc1)c1cccnc1	0	-5	-7	0	-11
O=[N+]([O-])c1ccc(NN=Cc2cccc3ccccc23)nc1	0	-4	-3	29*	-11
Cc1ccc2oc(-c3ccc(NC(=O)c4cccnc4)cc3)nc2c1	2	2	-6	35*	-5
COc1ccc(/C=N\NC(=O)c2cc3c(ccc4ccccc43)o2)cc1O	0	6	-25	25*	-52
CCCCN1C(=O)C2C(c3ccc(OC)cc3O)NC(CC(C)C)(C(=O)O)C2C1=O (configuration not stated)	0	-4	-3	-1	-13
SMILES	aDG glyco up	FAS-TE inh	ADAM17 inh	GRIN3A LBD mod	ADAM10 inh
Cc1cccc(NC(=S)NCCSc2ccc(Cl)cc2)c1	0	40	-1	14*	8
Cc1c(Cl)cccc1NC(=O)CCC(=O)NNC(=O)CCC(=O)O	0	-5	1	-1	3
CCCC(C)C(=O)Nc1ccc(F)c(Cl)c1 (configuration not stated)	0	8	-4	1	-7
CCOc1ccc(NC(=O)c2ccc(NC(=S)NC3CCCCC3)cc2)cc1	0	8	-3	28*	-3
CCOCCOC(=O)c1[nH]c2c(c1C)C(=O)CC(c1ccccc1)C2 (configuration not stated)	2.2*	2	1	.	2
COc1cc(/C=C2/C(=N)N3N=C(C)SC3=NC2=O)ccc1OS(=O)(=O)c1ccc(C)cc1	0	0	-28	-15	-69
C[C@H](CO)N1C[C@H](C)[C@H](CN(C)Cc2ccc(Oc3ccccc3)cc2)Oc2ccc(NC(=O)Nc3cccc4ccccc34)cc2CC1=O	1	23	-9	12*	-32
CC(=O)NC1C(=O)N(CCc2ccccc2)c2ccc(Br)cc21 (configuration not stated)	0	1	2	-2	3
Cc1cc(C)nc(NS(=O)(=O)c2ccc(NC(=O)c3cccs3)cc2)n1	0	-5	-3	7	-1
COc1cccc(/C=N/Nc2snc(SC)c2C#N)c1O	1	1	2	30*	0
CC(C)NC(=O)N(C)C[C@H]1OCCCC[C@@H](C)Oc2ccc(NC(=O)C3CCCCC3)cc2C(=O)N([C@H](C)CO)C[C@@H]1C	0	-6	-5	.	-11
NC(=O)c1ccc(NC(=O)c2cnc3ccccc3n2)cc1	0	-6	-4	16*	-5
O=C(O)CC(CC(=O)Nc1ccccc1C(=O)O)c1ccccc1 (configuration not stated)	0	-6	-5	1	-5
CCN(CC)c1ccc(NC(=O)Nc2ccccc2)cc1	0	0	0	6	5
Cc1ccc(CNC(=O)CN(CCc2ccccc2)S(C)(=O)=O)cc1	1	0	0	-2	3
CCSc1nnc(NC(=O)c2cccs2)s1	0	-6	-4	-2	-2
COCCCNc1nc(-c2ccncc2)nc2ccccc12	0	-11	2	1	-16
COc1ccc(-c2cc(C#N)nc(N3CCN(C)CC3)n2)cc1	1	-3	-60	0	-182
Oc1ccc(/C=N/Nc2ccnc3cc(Cl)ccc23)c(O)c1O	0	-22	2	18*	-3
COc1ccc(S(=O)(=O)NCc2ccc3c(c2)OCO3)cc1C	0	1	0	1	3
Cc1ccccc1OCCC(=O)Nc1cccc(S(=O)(=O)Nc2ccccc2Cl)c1	0	28	6	15*	18
CC(=O)Nc1ccc(NC(=O)c2cc([N+](=O)[O-])cc([N+](=O)[O-])c2)cc1	0	14	-3	-1	0
Nc1nc(CSC(=S)N2CCN(c3ccccc3)CC2)nc(Nc2ccc(F)cc2)n1	1	18	0	25*	4
O=C(N/N=C/c1cc2c(cc1Br)OCO2)c1cc2ccccc2o1	2	12	-8	13*	-34
O=C(NC1CC1)c1c(O)c2ccccc2[nH]c1=O	0	0	-3	0	-7
Oc1ccc(/C=N/Nc2ccc(C(F)(F)F)cn2)cc1	0	14	-6	26*	-13
O=C(NC1CCCCCC1)c1ccc2nc3cc(Cl)ccc3c(=O)n2c1	0	1	-19	0	-51
